For orientation: inhibition means the relative decrease from the control value, in per cent.

Structures are written as SMILES.

The experiment can be described thus: inhibitors of PAF-induced NFkB signaling in CF airway cells, dose response, cell-based, uHTS hits, panel, cytotoxicity readout (AID 624344). The settings on record: CF bronchial epithelial cells, PAF-induced NFkB reporter inhibition, with PAF, run 1; at 79 µM (top of the series) unless noted.
`CS(=O)(=O)Nc1cccc(-c2cc(NC=O)c3ncc(-c4ccc(F)cc4)n3c2)c1`: the inhibition was found to be 84%.
Take `C[C@@H]1CN([C@H](C)CO)C(=O)c2cc(NC(=O)Nc3ccc(C(F)(F)F)cc3)ccc2O[C@H]1CN(C)S(=O)(=O)c1ccc(Cl)cc1`: the inhibition is 86.7%.
To `Cc1c(C(=O)OCC(C)C)[nH]c2c1C(=O)CC(c1ccco1)C2` (centres undefined) belongs 97.4%.
As for `COc1ccc(COC(=O)C2=C(C)NC(=O)NC2c2ccc(F)cc2)cc1` (centres undefined), the inhibition came to 90.1%.
As for `O=C(COc1ccc(Cl)cc1)Nc1ncc([N+](=O)[O-])s1`, the inhibition was 115%.
On to `O=C(O)/C=C/c1ccc2c(-c3ccccc3)onc2c1`, for which the inhibition was 113%.
With `Cc1nc2sc(C(N)=O)c(N)c2c2c1CCCC2`, the inhibition was 116%.
To `CCN1CCN(Cc2ccc(NC(=O)c3ccc(C)c(NC(=O)c4cccc5[nH]ccc45)c3)cc2C(F)(F)F)CC1` belongs 84.6%; to `O=C(CCl)N(Cc1cc(=O)[nH]c2ccccc12)c1ccccc1`, 68.3%; to `Nc1nc(N)nc(-c2cc(O)ccc2O)n1`, 105%.
On to `CCc1cc2c(Sc3nc4ccccc4s3)ncnc2s1`, for which the inhibition worked out at 114%.
In the case of `O=C(Nc1ccc(Cl)cc1)c1nc[nH]c1C(=O)NCCCCNC(=O)c1[nH]cnc1C(=O)Nc1ccc(Cl)cc1` it was 98.8%; in that of `Cc1ccc(NS(=O)(=O)c2ccc(-c3cnc(C4CC4)o3)cc2)c(C)c1`, 104%; in that of `CC(=O)Nc1ccc(S(=O)(=O)N2c3ccccc3C(C)=CC2(C)C)cc1`, 93.9%.
On to `CN1CCN(S(=O)(=O)c2ccc(Sc3nnnn3-c3ccccc3)c([N+](=O)[O-])c2)CC1`, for which the inhibition was found to be 109%.
As for `CN(C)C=Nc1c(C(=O)c2ccccc2)sc2nccc(N(C)C)c12`, the inhibition is 100%.
For the compound `COc1ccc(C2CNC(=O)C2)cc1OC1CCCC1` (centres undefined), the inhibition was 84.8%.
Turning to `O=C(c1cc([N+](=O)[O-])ccc1N1CCOCC1)N1CCN(c2ccccc2)CC1`, the inhibition came out at 116%.
For the compound `COc1cccc(NC(=O)Nc2nnc(CC(=O)Nc3ccccc3)s2)c1`, the inhibition is 90.4%.
On to `COc1cccc(C(=O)N2C(C(C)C)COc3cc(Br)ccc3S2(=O)=O)c1` (centres undefined), for which the inhibition was 118%.
In the case of `CC1(O)CC(c2ccc(Cl)cc2)=NN1C(=O)c1ccc(Cl)cc1` (centres undefined), the inhibition was 109%.
For `O=C(c1[nH]c(C(F)(F)F)nc1-c1ccccc1)N1CCN(c2c(Cl)cncc2Cl)CC1`, the inhibition was found to be 103%.
Consider `CCN1CCN(Cc2ccc(NC(=O)c3ccc(C)c(NC(=O)c4cc(-c5ccc(Br)cc5)n[nH]4)c3)cc2C(F)(F)F)CC1`, for which the inhibition is 102%.
In the case of `O=C1OC(Nc2nc(-c3ccc(F)cc3)cs2)c2ccccc21` (centres undefined) it was 102%; in that of `Cc1ccc(CNc2ncnc(N)c2[N+](=O)[O-])cc1`, 87.7%.
For `C=C(C)[C@@H]1CC[C@]2(C(=O)O)CC[C@]3(C)[C@H](CC[C@@H]4[C@@]5(C)CC[C@H](O)C(C)(C)[C@@H]5CC[C@]43C)[C@@H]12`, the inhibition was found to be 47.9%.
In the case of `C/C(=N\Nc1cc(N2CCOCC2)ncn1)c1cccc([N+](=O)[O-])c1`, the inhibition is 115%.
With `C=CCn1c(Oc2ccccc2F)nc2c1c(=O)n(C)c(=O)n2C`, the inhibition is 95.6%.
Consider `COc1ccc(OC)c(-c2nnc3n2N=C(c2ccc(OC)c(OCC4CC4)c2)CS3)c1`, for which the inhibition was determined as 113%.
With `O=C(Nc1cccc(S(=O)(=O)N2CCCCC2)c1)Nc1ccc(Cl)cc1Cl`, the inhibition turned out to be 103%.
For the compound `Cn1c(Sc2ccc(Br)cc2)c(C=O)c2ccccc21`, the inhibition came out at 108%.
In the case of `O=C(Nc1ccc(F)cc1)Nc1ccc(N2CCCC2)c(S(=O)(=O)Nc2ccccc2Cl)c1` it was 111%; in that of `CN(c1ncnc(N)c1[N+](=O)[O-])C1CCCCC1`, 115%.
On to `Cc1ccnc(NC(=O)Cc2ccc(-c3ccccc3)cc2)c1`, for which the inhibition is 111%.
For the compound `COC(=O)c1ccc(-c2ccc(OC)c([C@H]3[C@H]4C=CC[C@@H](C)[C@@H]4C(=O)N3Cc3ccccc3)c2)cc1`, the inhibition stood at 111%.
With `CCCCCCc1cc2cc(C(=O)OCC)c(=O)oc2cc1O`, the inhibition stood at 106%.
With `CCC(Oc1ccccc1)C(=O)Nc1ncc([N+](=O)[O-])s1` (centres undefined), the inhibition was 112%.
Take `COc1ccc(-c2oc3ccc(-c4ccc(OC)nc4)cc3c2C#CC2(O)CCCCC2)cc1`: the inhibition stood at 103%.
With `O=C(c1nnsc1S(=O)(=O)c1ccc(Cl)cc1)N1CCOCC1`, the inhibition was found to be 96%.

(Values after PubChem BioAssay.)
